From PubChem BioAssay
HepG2 tox-1: qHTS for Inhibitors of TGF-b: Cytotox Counterscreen; HepG2 CAGA-GFP viability, ATP luminescence, 18 h; Potency, µM (series often up to 46.1 µM), for the others: top-dose activity change, negative = cytotoxicity, hits mostly cytotoxic; 410,000 tested, 0.76% active; also: potency is read from the fitted curve at half-maximal effect
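HepG2 CAGA-GFP cells (1000/well, DMEM with 1% FBS) received compound, then TGF-beta at 500 pg/mL final, and were incubated 18 hours at 37 degrees C. Viability was read by CellTiter-Glo luminescence. Media-only wells were set as complete cell-killing and DMSO as no toxicity.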
ATXN viability: Viability Counterscreen for Primary qHTS for Inhibitors of ATXN expression | Potency, µM (series often up to 56.7 µM), hits mostly cytotoxic | S2 cells (HEK-293 line with an ATXN2-luciferase reporter) viability, CellTiter-Fluor protease fluorescence, 24 h | 400,000 tested, 0.49% active; also: potency is read from the fitted curve at half-maximal effect; nearly all actives have a fitted effect of over 40% in size
CtBP-E1A blk: qHTS Assay for Inhibitors of the CtBP/E1A Interaction | AlphaScreen GST-E1A/His-CtBP binding, 1536-well; active compounds read low | CtBP / adenovirus E1A interaction (AlphaScreen) | AID 651724, 2012 | activity change, % (test concentration not listed) | 340,000 tested, 0.49% active; in the data active = activity change below about -65%; inconclusive = mostly about -30% to -63%; also: % is scaled to controls: 0 for no effect and ±100 for the full control effect
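AlphaScreen with 125 nM GST-E1A and 125 nM His-CtBP (5X stocks) in Tris pH 8.0, 300 mM NaCl, BSA, Tween 20, TCEP. Compounds preincubated 2 h at 37 deg C, then glutathione donor/nickel acceptor beads added for 1 h at 37 deg C in dark.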
ATXN2 expr inh: Primary qHTS for Inhibitors of ATXN expression | HEK-293 ATXN2-luciferase reporter, luminescence, 24 h | Potency, µM (highest dose often 57 µM), for the others: at the top dose activity change, negative = inhibition, usual class: inhibitors | 360,000 tested, 0.72% active; also: potency is read from the fitted curve at half-maximal effect; % is scaled to controls: 0 for no effect and ±100 for the full control effect; nearly all actives have a fitted effect of over 55% in size
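qHTS (up to 57 uM final) was run with 24 h compound exposure of reporter cells at 37 °C. Each well was multiplexed: SteadyGlo luminescence measured ATXN2-luciferase expression after a fluorogenic Gly-Phe-AFC viability readout (25 uM final).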
TGFb inhibitor: qHTS for Inhibitors of TGF-b; HepG2 CAGA-GFP TGF-b/SMAD3 reporter, GFP fluorescence, 18 h; TGF-beta stimulated, 500 pg/mL final; Potency, µM (titrated, usually from 46.1 µM), for the others: at the highest dose activity, negative = inhibition, most hits filed as inhibitors; 410,000 tested, 1.2% active; also: potency is read from the fitted curve at half-maximal effect; % is scaled to controls: 0 for no effect and ±100 for the full control effect; nearly all actives have a fitted effect of over 65% in size
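HEPG2 CAGA-GFP, 1000 cells/well; 2 h settle, 37 C; cpd via pin tool; TGF-b 500 pg/mL final; 18 h, 37 C; GFP imaging ex488/em500-530; %Activity normalised to -TGF-b and +DMSO controls; CRC fit, curve class.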
Six1-Eya2 inh: qHTS Assay for Inhibitors of the Six1/Eya2 Interaction; activity change, % (concentration not given with the values); 360,000 tested, 0.56% active; Homeobox protein SIX1 (Homo sapiens) + Protein phosphatase EYA2 (Homo sapiens), …; AlphaScreen GST-Six1/His-Eya2 binding, biochemical; active compounds read low; AID 651725, 2012; in the data active = activity change below about -65%; inconclusive = mostly about -30% to -63%; also: % is scaled to controls: 0 for no effect and ±100 for the full control effect
Target sequence (O00167 whole entry, looked up): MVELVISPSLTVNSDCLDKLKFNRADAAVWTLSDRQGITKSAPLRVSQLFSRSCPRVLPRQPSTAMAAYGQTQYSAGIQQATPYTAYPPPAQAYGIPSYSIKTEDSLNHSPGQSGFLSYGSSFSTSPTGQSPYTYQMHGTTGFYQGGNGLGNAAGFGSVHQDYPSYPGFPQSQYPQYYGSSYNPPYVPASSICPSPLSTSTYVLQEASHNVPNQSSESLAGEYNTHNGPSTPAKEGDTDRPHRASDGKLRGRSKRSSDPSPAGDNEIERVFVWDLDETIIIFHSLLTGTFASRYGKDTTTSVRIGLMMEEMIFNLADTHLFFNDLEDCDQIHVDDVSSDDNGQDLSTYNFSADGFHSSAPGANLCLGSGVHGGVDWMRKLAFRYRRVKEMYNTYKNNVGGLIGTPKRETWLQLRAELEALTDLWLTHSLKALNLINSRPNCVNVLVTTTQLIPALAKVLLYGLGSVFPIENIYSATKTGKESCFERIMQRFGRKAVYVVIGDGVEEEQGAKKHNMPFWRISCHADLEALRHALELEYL
Target sequence (Q15475 whole entry, looked up): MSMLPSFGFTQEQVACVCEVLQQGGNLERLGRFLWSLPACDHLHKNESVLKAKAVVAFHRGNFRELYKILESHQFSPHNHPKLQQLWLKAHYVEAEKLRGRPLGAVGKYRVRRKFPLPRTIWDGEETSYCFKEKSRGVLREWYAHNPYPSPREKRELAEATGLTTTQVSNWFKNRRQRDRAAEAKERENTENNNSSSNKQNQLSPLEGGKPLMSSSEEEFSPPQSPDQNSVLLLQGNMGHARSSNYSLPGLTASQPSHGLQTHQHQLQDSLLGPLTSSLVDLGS
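AlphaScreen with GST-Six1 and His-Eya2 (5X mix: 250 nM and 500 nM), glutathione donor and nickel acceptor beads; buffer 50 mM Tris pH 8.0, 300 mM NaCl, 1 mM TCEP; 1 h at 37 C in the dark.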
TGFb confirm: qHTS for Inhibitors of TGF-b: Confirmation of Cherry Picks | AID 720534, 2013 | shares compounds with TGFb inhibitor | 1,600 tested, 63% active | HepG2 CAGA-GFP TGF-b reporter, GFP fluorescence, 18 h; cells stimulated with TGF-beta, 500 pg/mL | Potency, µM (doses to about 46.1 µM), without a hit: at the highest dose activity, negative = inhibition, usual class: inhibitors; also: potency is read from the fitted curve at half-maximal effect; % is scaled to controls: 0 for no effect and ±100 for the full control effect; nearly all actives have a fitted effect of over 65% in size
HepG2 tox-2: qHTS for Inhibitors of TGF-b: Cytotox Counterscreen for Cherry Picks; shares compounds with TGFb inhibitor; HepG2 CAGA-GFP viability, ATP luminescence, 18 h; cells stimulated with TGF-beta, 500 pg/mL; Potency, µM (titrated, usually from 46.1 µM), for inactives: top-dose activity, negative = cytotoxicity, hits mostly inhibitors; 1,600 tested, 27% active; AID 720535, 2013; also: potency is read from the fitted curve at half-maximal effect; % is scaled to controls: 0 for no effect and ±100 for the full control effect; nearly all actives have a fitted effect of over 70% in size
CCL64 TGFb inh: qHTS for Inhibitors of TGF-b: CCL64 Cells Orthogonal Assay for Cherry Picks; CCL64 CAGA-GFP reporter, TGF-b stimulated, GFP fluorescence, 18 h; 1,600 tested, 41% active; shares compounds with TGFb inhibitor; Potency, µM (titrated, usually from 46.1 µM), for the others: at the top dose activity, negative = inhibition, most hits filed as inhibitors; also: potency is read from the fitted curve at half-maximal effect; nearly all actives have a fitted effect of over 65% in size
COP TGFb inh: qHTS for Inhibitors of TGF-b: Hit Validation in HepG2 Cells using COP promoter; shares compounds with TGFb inhibitor; HepG2 COP-GFP TGF-b reporter, GFP fluorescence, 18 h; cells stimulated by added recombinant TGF-beta; Potency, µM (top dose mostly 46.1 µM), inactives show top-dose activity, negative = inhibition, usual class: inhibitors; 1,600 tested, 3% active; AID 720537, 2013; also: potency is read from the fitted curve at half-maximal effect; nearly all actives have a fitted effect of over 70% in size
Starred values were filed as active, the others as inactive; i = inactive; ? = inconclusive; · = no result given. Sampled rows, rich in hits. Any-hit rate of the full collection: about 2.8%. Unless noted, calls follow the shape of the dose curve; as a rule, active = well fitted curve in the direction sought with a large enough effect; inconclusive = small, poorly fitted or top-dose-only effect, or another doubt; inactive = no such curve, though single readings can be large; an effect the other way counts as inactive or inconclusive.

SMILES | HepG2 tox-1 | ATXN viability | CtBP-E1A blk | ATXN2 expr inh | TGFb inhibitor | Six1-Eya2 inh | TGFb confirm | HepG2 tox-2 | CCL64 TGFb inh | COP TGFb inh
COCCN(C(=O)COC(=O)c1ccccc1Nc1ccccc1)c1c(N)n(Cc2ccccc2)c(=O)[nH]c1=O | -3% | ? | -2 | ? | 11µM* | -1 | 15µM* | -28% | 1.6µM* | 20%
CC(=O)C1=C(c2ccc(C)cc2)N(C(C)=O)n2c(nnc2-c2ccccc2)S1 | -2% | · | · | · | -9% | · | · | · | · | ·
Cc1nc2cc(-c3cccc(F)c3)nn2c(C)c1CCC(=O)NC(C)c1ccc2c(c1)OCCO2 (stereo not drawn) | -18% | i | -7 | ? | ? | -3 | ? | -29% | 29µM* | 11%
COc1ccc2c(C)nc(Nc3nc(-c4ccccc4)cc(=O)[nH]3)nc2c1 | -59% | ? | -17 | -44% | 4µM* | -23 | 2.3µM* | 5.8µM* | ? | 16%
OC1(c2ccc3c(c2)CN(Cc2ccccn2)CCO3)CCN(c2ccccc2F)CC1 | · | i | · | · | · | · | · | · | · | ·
O=[N+]([O-])c1ccc(N/N=C/c2cccnc2)cc1 | -14% | i | 0 | -1% | 10µM* | -20 | 10µM* | ? | 5% | 27%
OCCNc1nc2ccccc2nc1NCCO | -31% | i | 0 | 0% | 5% | 2 | · | · | · | ·
Cn1cc([N+](=O)[O-])c(C(=O)Nc2sc3c(c2C#N)CCC3)n1 | 17% | i | · | · | 8.9µM* | -6 | 13µM* | 7.3µM* | 2% | 70%
CC(C)CCCCCCCCCCCCC(=O)NCC(=O)NC1C(C)OC(Nc2ncnc3nc[nH]c23)C(O)C1O (stereo not drawn) | -25% | ? | -3 | ? | 0.35µM* | 10 | 1µM* | ? | 0.52µM* | -29%
N#Cc1ccc(-c2nc3ccc(Cl)cn3c2Cc2ccccc2C(F)(F)F)cc1 | -19% | i | 12 | 12% | ? | 7 | · | · | · | ·
COc1cccc(NC(=O)CNC(=O)c2ccccc2)c1 | 0% | i | 7 | 34% | 12% | 1 | · | · | · | ·
CCc1ccccc1NC(=O)Cn1nnc(C(=O)NCc2ccccc2Cl)c1N | -8% | · | · | · | -28% | · | · | · | · | ·
CC(C)C[C@H]1CNC(=S)N1CC1CCCN1C[C@H](CC(C)C)N1C[C@H](Cc2ccc(O)cc2)N(CC2CCCCC2)C1=S (stereo partly drawn) | 11µM* | ? | -1 | ? | 10µM* | -11 | ? | ? | ? | ?
Clc1ccc(C(Cn2ccnc2)OCc2ccc(Sc3ccccc3)cc2)c(Cl)c1 (stereo not drawn) | · | i | · | ? | · | · | · | · | · | ·
O=C1CS(=O)(=O)N(Cc2ccccc2F)c2ccc(Br)cc21 | -24% | i | 3 | 4% | 13µM* | 3 | ? | ? | ? | 38%
O=C(c1ccc(Cl)cc1)C(CN1CCCC1)c1ccccc1 (stereo not drawn) | -115% | · | · | · | 7.9µM* | 2 | 3.7µM* | 8.2µM* | 2.6µM* | ?
CC(C)N(C(=O)[C@H]1CC(CC(=O)NCCc2ccccn2)C(=O)N2CCc3c([nH]c4ccccc34)[C@]12C)C(C)C (stereo partly drawn) | -23% | i | -1 | -4% | ? | -2 | · | · | · | ·
Fc1ccc(C(c2ccc(F)cc2)N2CCNCC2)cc1 | · | i | · | -11% | · | · | · | · | · | ·
COC(=O)c1ccccc1NC(=O)c1nc(S(=O)(=O)Cc2ccccc2)ncc1Cl | -18% | ? | · | · | 1% | -25 | · | · | · | ·
COc1ccc(C(=O)NN(C)c2nc(-c3ccccc3)nnc2C(F)(F)F)cc1 | 0% | i | 12 | -13% | 15% | 9 | · | · | · | ·
COC(=O)[C@@]1(Cc2ccc(OC)cc2)[C@H]2c3cc(C(=O)N4CCCC4)n(Cc4c(CO)[nH]cc(C)c4=O)c3C[C@H]2CN1C(=O)c1ccccc1 | -1% | i | -8 | 0% | ? | -4 | -14% | -1% | 0% | -3%
CS/C(=N\S(=O)(=O)c1cccs1)Nc1ccc(F)c(Cl)c1 | -4% | i | 5 | -9% | 8.9µM* | 17 | ? | -14% | -19% | -7%
CC1(C(=O)NC2CCCCCC2)CCN1C(=O)C1(c2ccccc2)CC1 (stereo not drawn) | -42% | i | 7 | -5% | -22% | 4 | · | · | · | ·
O=S1(=O)CCO[C@H]2CCCC[C@@H]2N1Cc1cccc(F)c1 | -2% | · | · | · | 14% | · | · | · | · | ·
Cc1ccccc1/C=C/C(=O)c1ccc([N+](=O)[O-])o1 | -113% | 13µM* | 5 | 13µM* | 3.2µM* | -1 | 3.3µM* | 6.5µM* | 4.1µM* | ?
CCC(=O)Oc1ccc(-c2nc3ccccc3c(=O)o2)cc1 | -42% | i | · | 0% | 12% | · | · | · | · | ·
CC(C)(O)C#Cc1ccc(CN2CCc3nnc(CNC(=O)c4cccc(F)c4)n3CC2)cc1 | · | i | · | · | · | · | · | · | · | ·
COC(=O)C1CCCCN1Cc1nc(N(C)C)c2ccccc2n1 (stereo not drawn) | · | i | · | · | · | · | · | · | · | ·
